High-throughput results as filed in PubChem BioAssay.
BoNT F protease: BoNT/F light chain protease inhibitors, primary screen, biochemical, flow cytometry, MLPCN library; Botulinum neurotoxin type F light chain protease (Clostridium botulinum); Multiplex microsphere protease cleavage assay; inhibition, % at 10 µM; hit rate 0.22% among 360,000; in the data active means inhibition above about 35%, passing the limit was not always enough; inconclusive means no clear call, values can overlap the other calls; further: plate controls were buffer without enzyme for full effect and enzyme alone for no effect
MazEF act: activators of E. coli MazEF toxin-antitoxin RNase, primary screen, biochemical, fluorescence, uHTS. Endoribonuclease toxin MazF (Escherichia coli (strain K12)), P0AE70. FAM/BHQ RNA-DNA oligo cleavage fluorescence, 5 h. activation, % at 20 µM. hit rate 0.32% among 350,000; in the data active means activation above about 50%
Anthrax LF prot: Bacillus anthracis LF protease inhibitors, primary screen, biochemical, multiplex microsphere, MLPCN library. multiplex microsphere protease cleavage assay. inhibition, % at 10 µM. Lethal factor (Bacillus anthracis), P15917. hit rate 0.12% among 360,000; further: plate controls were buffer without enzyme for full effect and enzyme alone for no effect
Bead autofluor: compound fluorescence in toxin protease inhibitor counterscreen; compound autofluorescence counterscreen, microsphere flow cytometry; active compounds read high; fluorescence intensity (test concentration not listed); hit rate 3.1% among 360,000; in the data active means fluorescence intensity above about 16000; inconclusive means no clear call, values can overlap the other calls
BoNT A protease: BoNT/A light chain protease inhibitors, primary screen, biochemical, flow cytometry, MLPCN library; multiplex microsphere protease substrate cleavage; inhibition, % at 10 µM; hit rate 0.17% among 360,000; further: plate controls were buffer without enzyme for full effect and enzyme alone for no effect
* = called active by the depositor; ? = inconclusive; · = no result shown; + = active, no number. Shown are actives, neighbours in structure and some others; about 3.7% of the full set was active somewhere. Unless noted, no stated cut-off is given here; in the data, active means inhibition above about 30%; inconclusive means no clear call, values can overlap the other calls; inactive means below that.

SMILES | BoNT F protease | MazEF act | Anthrax LF prot | Bead autofluor | BoNT A protease
COc1ccc(OC)c(NC(=O)C2CCN(Cc3cnn(-c4ccccc4)c3-n3cccc3)CC2)c1 | -3.8 | 6.4 | -4.0 | 20746* | -1.5
CCOC(=O)C1=C(CC)OC(N)=C(C#N)C1c1ccc(OC)c(C)c1OC (stereo unspecified) | -12.1 | -6.6 | -1.1 | 2513 | -1.8
O=C(Nc1ccccc1)c1cccnc1N1CCCC1 | -7.0 | -3.6 | -4.9 | 17182* | ?
COc1ccc(Cl)cc1Nc1nc2ccc(C)cc2n2cnnc12 | 12.9 | -8.2 | 1.7 | 2897 | 1.0
Cc1cccc(S(=O)(=O)c2c(N)n(/N=C/c3ccco3)c3nc4ccccc4nc23)c1 | 4.7 | 4.0 | -1.3 | 22583* | 2.6
COc1ccccc1NC(=O)CSc1ncnc2c1oc1ccccc12 | 0.5 | -2.0 | -2.3 | 20328* | 0.8
O=C(Cc1ccc(NC2=NC3CS(=O)(=O)CC3S2)cc1)N1CCN(c2ccc(F)cc2)CC1 (stereo unspecified) | -2.0 | 15.0 | -8.1 | 5434 | 0.5
CC(=O)NCCn1c(SCC(=O)NCCC2=CCCCC2)nc2ccccc2c1=O | -8.6 | 2.3 | -3.3 | 24653* | -4.8
CC(C)c1cc(=O)oc2c3c4c(cc12)CCCN4CCC3 | -7.8 | 87.9* | -4.7 | 4291 | 5.4
CCc1c(C)c2ccc(OCC(=O)OC(C)C)c(C)c2oc1=O | -1.9 | -0.5 | 1.2 | 24390* | -1.2
CCN(CC)S(=O)(=O)c1cccc(-c2nnc(SCC(=O)NC3CCCCCCC3)n2N)c1 | -5.2 | 1.2 | 1.2 | 21228* | -4.9
COc1ccc(Nc2ncnc3sc(-c4ccccc4)cc23)cc1 | -1.6 | -2.0 | 2.8 | 19970* | ?
Cc1ccc(/C=c2\sc3nc(-c4ccccc4Br)nn3c2=O)o1 | -15.1 | 5.6 | 6.6 | 3367 | 5.2
Cc1onc(-c2ccccc2)c1C(=O)OCC(=O)N(C)c1ccccc1 | 4.9 | -26.8 | -2.5 | 3639 | 0.2
CCCCC(=O)C1C(=O)NC(=O)NC1=O | 3.1 | 2.9 | -3.3 | 19202* | 2.1
CC(C)Oc1cccc(NC(=O)c2cccn(Cc3ccc4c(c3)OC(F)(F)O4)c2=O)c1 | -7.2 | 0.7 | -7.5 | 10002 | -1.2
COc1ccccc1NC(=O)CSc1nc2c(oc3ccccc32)c(=O)n1C | -0.1 | 7.2 | 0.4 | 5668 | 1.2
CC(Oc1ccccc1F)C(=O)/C=C/N(C)C (stereo unspecified) | -4.1 | 6.0 | -0.7 | 9965 | 0.4
Cn1c(=O)c2c(nc(NCCCO)n2Cc2cccc(Br)c2)n(C)c1=O | 4.5 | 5.8 | -0.7 | 18885* | ?
O=C(Cc1ccccc1)Nc1ccc(N2CCCC2)cc1 | -198.0 | -7.0 | -28.9 | 3816 | 2.2
CCN(CC)S(=O)(=O)c1ccc(N2CCCCC2)c(NC(=O)/C=C/c2ccc(OC)c(OC)c2)c1 | 34.0 | -1.3 | 0.0 | 2267 | 4.5
CC(OC(=O)Cc1ccc(F)cc1)C(=O)NCc1ccc2c(c1)OCO2 (stereo unspecified) | 7.8 | -0.3 | 3.7 | 5981 | 0.2
COc1ccc(CC(=O)Nc2cccc(-c3nnc(-c4ccc(C)cc4)o3)c2)cc1OC | -14.5 | 7.4 | -8.2 | 6379 | -0.6
CCOC(=O)C1(CC2CCCCO2)CCN(Cc2cc3ccccc3[nH]2)CC1 (stereo unspecified) | -9.2 | -13.6 | 0.4 | 2703 | 3.0
Cc1ccc(NC(=O)N/C=C/c2ccco2)cc1 | 3.8 | -1.2 | -0.6 | 22171* | 1.0
SMILES | BoNT F protease | MazEF act | Anthrax LF prot | Bead autofluor | BoNT A protease
Cc1ccc(S(=O)(=O)C(C#N)c2nc3ccccc3nc2N2CC(C)OC(C)C2)cc1C (stereo unspecified) | -4.2 | 0.7 | 3.1 | 17403* | 0.0
CN(C)C(=S)Nc1ccc2c(c1)OCCO2 | · | 2.3 | · | · | ·
CCOC(=O)/C=c1\s/c(=C(\C#N)C(=O)NC)n(-c2ccccc2)c1=O | -5.0 | 3.9 | -1.6 | 3483 | 0.5
O=C(N1CCOCC1)n1cnc2ccccc21 | -4.7 | 2.1 | -2.8 | 5975 | 0.3
CCN(CC)C(=O)CSc1nc2ccccc2c(=O)n1OC(C)C | -3.3 | 5.1 | -6.5 | 17014* | -1.7
Cc1cc(OCCCCN2C(=O)NC(C)(C)C2=O)cc(C)c1Cl | 0.1 | 2.3 | -2.5 | 23207* | 0.1
CCOC(=O)CSc1nnc(-c2cc(OC)c(OC)c(OC)c2)o1 | -8.6 | -16.6 | -1.8 | 4643 | -2.4
CCc1ccc(C2=NN(CCC(=O)NC(C)CCc3ccccc3)C(=O)CC2)cc1 (stereo unspecified) | 5.4 | 1.1 | 7.2 | 3719 | 0.3
O=[N+]([O-])/C=C/c1cn(Cc2ccc(F)cc2)c2ccccc12 | 27.4 | -42.0 | 31.2* | 6767 | 37.5*
COc1ccc(NS(=O)(=O)c2ccc3c(c2)NC(=O)C(C)S3)cc1 (stereo unspecified) | -20.4 | 3.9 | -2.1 | 6111 | -9.4
Cc1cc(C(F)F)n2nc(C(=O)Nc3ccccc3Br)nc2n1 | -0.3 | -4.8 | -3.7 | 20530* | 0.5
Cc1nn(C)cc1/C=N/n1nnnc1N | 5.5 | 0.2 | -10.8 | 17300* | 6.1
Cc1ccc(N=Nc2[nH]c3ccccc3c2O)cc1 | -7.1 | 564.5* | -4.4 | 9275 | -1.6
NC1=NC(=O)/C(=C/c2cccs2)S1 | -1.9 | 6.9 | -1.1 | 23925* | -0.9
COc1cc(/C=N/NC(=O)Cn2nc([N+](=O)[O-])cc2C)cc(Br)c1OCc1ccccc1 | -11.4 | -3.9 | -3.6 | 4812 | -1.0
COc1ccc(C(C(=O)NCC2CCCO2)N(C(=O)CNC(=O)c2cccs2)c2ccccc2C)cc1OC (stereo unspecified) | -6.1 | 4.6 | -1.3 | 3243 | -2.0
NNC(=O)c1oc2nc(-c3ccccc3)cc(-c3ccccc3)c2c1N | 29.1 | 19.4 | -7.3 | 16851* | -3.1
Cc1ccc(N2CCCn3c2cc(C)c(C#N)c3=O)cc1Cl | 6.0 | 5.8 | -6.1 | 15477 | 2.4
O=C(c1ccco1)c1cn(Cc2ccccc2Cl)c2ccccc12 | -1.8 | -7.6 | -0.2 | 24624* | ?
FC(F)(F)c1cc(C(F)(F)F)c2ccc(N3CCOCC3)nc2n1 | -39.3 | 3.5 | 7.1 | 4107 | -1.7
COc1cccc(OC)c1OCCCCc1c(C)n[nH]c1C | -3.2 | 1.6 | 0.6 | 3161 | 0.3
Cc1ccc(-c2ccc3c(c2)O[C@H](CN(C)C(=O)Nc2ccc(C(F)(F)F)cc2)[C@H](C)CN([C@H](C)CO)S3(=O)=O)cc1 | -13.8 | · | -8.1 | 6151 | -0.1
COc1ccc(N2C(=O)C(CC(=O)O)S/C2=N\N=C\c2cccs2)cc1 (stereo unspecified) | 43.3* | -12.0 | 3.2 | 3074 | 3.3
Cc1cc(C)n(-c2nc3ccccc3nc2Nc2ccc3[nH]c(=O)[nH]c3c2)n1 | 0.6 | 233.7* | 0.7 | 9515 | -0.7
CC(C)COc1cccc(-c2cc(C(=O)Nc3ccon3)c3ccccc3n2)c1 | 2.3 | -13.5 | 2.8 | 5871 | 0.7
